NOD2 RIPK2 PPI = NOD2-RIPK2 binding disruptors in cells, primary screen, fluorescence, CHO cells, BLA complementation. Receptor-interacting serine/threonine-protein kinase 2 (Homo sapiens), O43353. CCF4 ratio. 0.38% of 360,000 active. inhibition, % at 4.98 µM; in the data active means inhibition above about 21%
Target sequence (O43353 whole entry, looked up): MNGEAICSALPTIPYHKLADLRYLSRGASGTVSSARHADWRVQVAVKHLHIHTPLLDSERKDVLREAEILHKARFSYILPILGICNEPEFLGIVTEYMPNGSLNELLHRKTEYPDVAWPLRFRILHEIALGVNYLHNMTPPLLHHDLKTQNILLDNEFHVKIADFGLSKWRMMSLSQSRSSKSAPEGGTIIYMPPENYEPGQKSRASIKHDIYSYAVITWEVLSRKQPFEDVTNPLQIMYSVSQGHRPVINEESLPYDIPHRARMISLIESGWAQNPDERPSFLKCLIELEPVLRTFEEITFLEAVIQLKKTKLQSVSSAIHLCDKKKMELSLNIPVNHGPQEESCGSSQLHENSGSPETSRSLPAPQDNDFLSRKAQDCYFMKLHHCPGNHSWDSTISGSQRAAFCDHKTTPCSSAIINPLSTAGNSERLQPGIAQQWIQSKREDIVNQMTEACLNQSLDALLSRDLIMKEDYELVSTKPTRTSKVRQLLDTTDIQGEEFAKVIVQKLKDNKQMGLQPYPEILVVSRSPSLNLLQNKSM
NPR2 activator = human GC-B receptor activators, primary screen, HEK293 GC-B cells, cGMP TR-FRET, EC30 CNP; Atrial natriuretic peptide receptor 2 (Homo sapiens), P20594; 0% at EC30 CNP, 100% saturating CNP; activation, % at 10 µM; 0.11% of 370,000 active; AID 1920062, 2024;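 active means activation at 10 µM reaching about 35% in either raw or pattern-adjusted values, limit read from the data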
GC-A act = GC-A stimulated cGMP production enhancers – HEK293 GC-A cells, cGMP TR-FRET, EC30 ANP, primary screen | 0.14% of 370,000 active | 0% at EC30 ANP, 100% saturating ANP | activation, % at 10 µM; in the data active means activation above about 40%
TLR4-MyD88 BLA = inhibitors of TLR4-MyD88 association in cells, primary screen, cell-based, HeLa CL3-4, BLA complementation, FRET ratio; inhibition, % at 8.4 µM; AID 861, 2007; 0.18% of 200,000 active; HeLa CL3-4 TLR4/MyD88 BLA complementation; in the data active means inhibition above about 25%
TLR9-MyD88 block = inhibitors of TLR9-MyD88 association in cells, primary screen, cell-based, CHO, BLA complementation, fluorescence. Toll-like receptor 9 (Homo sapiens) + Myeloid differentiation primary response protein …. CCF4 FRET ratio. 0.21% of 340,000 active. inhibition, % at 4.98 µM;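 active means inhibition above the mean over all tested compounds plus 3 SD, cut at about 21% in these data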
Neddyl block = inhibitors of cullin neddylation, primary screen, biochemical, TR-FRET, uHTS, NAE and Ubc12 | NEDD8-conjugating enzyme Ubc12 (Homo sapiens) + NEDD8-activating enzyme E1 regulatory … | inhibition, % at 25 µM | 0.58% of 360,000 active | AID 651699, 2012; in the data active means inhibition above about 36%
TLR9-MyD88 conf = TLR9-MyD88 association inhibitors, retest, confirmation, cell-based, CHO, BLA complementation, fluorescence, triplicate; 51% of 680 active; inhibition, % at 4.98 µM; AID 540250, 2011; shares compounds with TLR9-MyD88 block; CCF4 FRET ratio;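 active means mean inhibition across three repeats above about 21% taken from the earlier screen, limit read from the data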;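 further: blue over green emission ratio reports constitutive TLR9 MyD88 association via BLA complementation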
BLA counter-1 = beta-lactamase reporter inhibitors in CHO cells, artefact control for TLR9-MyD88 binding inhibitor project, cell-based, fluorescence; 7% of 680 active; shares compounds with TLR9-MyD88 block; inhibition, % at 4.98 µM; AID 540251, 2011; CHO-BLA cells, CCF4 FRET ratio, BLA reporter;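 active means mean inhibition above a 50% cutoff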;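 further: counterscreen of TLR9-MyD88 hits on CMV-driven BLA in CHO-K1 cells; higher means less blue over green ratio so more BLA blockade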
TLR9 CHO tox = CHO cell viability loss – luminescence, single concentration, cytotoxicity control for TLR9-MyD88 binding inhibitor project; 39% of 680 active; TLR9-MyD88 CHO cells cytotoxicity; shares compounds with TLR9-MyD88 block; inhibition, % at 4.98 µM; in the data active means inhibition above about 11%
NOD2-RIPK2 conf = NOD2-RIPK2 binding disruptors, retest, confirmation, fluorescence, CHO cells, BLA complementation, triplicate | shares compounds with NOD2 RIPK2 PPI | CCF4 FRET | inhibition, % at 4.98 µM | 70% of 1,200 active | AID 624370, 2012;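 active means mean inhibition across replicates above a set limit taken from the earlier primary screen, cut at about 21% in these data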
BLA counter-2 = NOD2-RIPK2 counterscreen BLA reporter activity; shares compounds with NOD2 RIPK2 PPI; CHO BLA reporter, CCF4 FRET ratio; inhibition, % at 4.98 µM; 57% of 1,200 active; AID 624371;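 active means mean inhibition above the low-control mean inhibition plus three low-control SD, cut at about 11% in these data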
A number is an active result; . = inactive; / = no result shown; ! = a repeat was not active. The list is not random: actives were taken first. Their share in the collection is about 1.2%.

SMILES	NOD2 RIPK2 PPI	NPR2 activator	GC-A act	TLR4-MyD88 BLA	TLR9-MyD88 block	Neddyl block	TLR9-MyD88 conf	BLA counter-1	TLR9 CHO tox	NOD2-RIPK2 conf	BLA counter-2
O=C(Nc1cccc2c1C(=O)NC2=O)c1ccc(S(=O)(=O)N2CCCC2)cc1	21.9	.	.	.	37.8	/	.	.	.	34.4	43.4
C#CCNC(=O)C[C@@H]1C(=O)N(Cc2ccc(OC)cc2)/C2=C/CCCCC[C@@]21C(=O)OCC	/	.	.	/	/	/	/	/	/	/	/
C1=C(c2ccccc2)Nc2ncnn2C1c1ccccc1 (configuration not stated)	35.4	.	.	/	25.2	/	.	.	.	.	.
Cc1ccc(NN2C(=O)C=C(c3ccc(Cl)cc3)C2=O)cc1	50.6	.	.	.	.	.	/	/	/	82.3	10.5
Cc1ccc(-n2c(SCc3nc4ccccc4[nH]3)nnc2-c2ccccn2)cc1	/	.	.	/	/	/	/	/	/	/	/
COc1ccc(OC)c(NC(=O)c2nc(S(=O)(=O)Cc3ccccc3)ncc2Cl)c1	94.0	.	.	/	57.4	.	53.3	.	98.6	101.7	48.6
COc1ccc(C(=O)c2sc3nc(-c4ccc(OC)cc4)ccc3c2N)cc1	.	.	.	.	21	/	45	.	.	/	/
Cc1ccc(C2C=C(c3ccc4c(c3)OCO4)Nc3ncnn32)cc1 (configuration not stated)	42.1	.	.	.	31.5	/	.	.	.	34.1	41.6
CC(C)CCNC(=O)C1CCN(c2cncnc2)CC1	/	.	.	/	/	/	/	/	/	/	/
COc1ccc(OC)c2c1C(=O)C(Cl)=C(Cl)C2=O	85.7	.	43.2	/	45.6	.	69.9	.	97.4	87.6	33.6
Cc1ccc(C(=O)Sc2cccccc2=O)cc1	34.9	.	.	/	29.7	.	21.4	.	98.8	48.3	15.6
O=C(CSc1nnc(-c2ccccn2)n1-c1ccc(Cl)cc1)Nc1cccc2ccccc12	/	.	.	/	/	/	/	/	/	/	/
CC(C)n1cc(CN2CCCC(C(=O)Nc3cccc(-c4cc5ccccc5[nH]4)c3)C2)cn1 (configuration not stated)	.	.	.	/	23	.	.	.	.	/	/
C=CCNc1nc(NCCOc2ccccc2Cl)c2sc(-c3ccccc3)cc2n1	.	.	.	/	/	.	/	/	/	/	/
COc1ccccc1-c1cc(C(F)(F)F)nc(S(C)(=O)=O)n1	24.9	.	76.8	.	26.2	/	/	/	/	41.0	.
Nc1c(C(=O)N2CCCC2)sc2nc(-c3ccccc3)ccc12	34.0	.	.	/	29.6	.	31.8	.	.	51.8	60.8
O=C1C(Cl)=C(NCCc2ccccc2)C(=O)c2ccccc21	.	.	.	/	21	.	50	.	98	/	/
Nc1nnnn1/N=C/c1cc(Cl)ccc1O	.	.	.	/	28	.	.	.	.	/	/
CCCCn1c(=O)[nH]c(=O)c2c1nc(Cn1ncc(Cl)c(Cl)c1=O)n2CCC	40.4	.	.	/	.	.	/	/	/	55.4	12.6
CC1(C)Cc2c(C#N)c(NC3CCCCC3)nc(-c3ccco3)c2CO1	.	/	/	.	.	/	/	/	/	/	/
Cc1nnc(Sc2cc(NCCO)c([N+](=O)[O-])c3nonc23)s1	.	.	.	.	21	.	23	.	98	/	/
Nc1c(C(=O)Nc2ccccc2)sc2nc(-c3cccnc3)ccc12	/	.	.	/	/	/	/	/	/	/	/
O=c1c(O)c(-c2cccs2)oc2ccccc12	29.5	.	.	.	20.9	.	.	.	.	41.0	38.4
CC(C)CN1C(=O)C[C@]2(C(=O)N(C)c3ccc(NS(=O)(=O)C4CC4)cc32)C1c1ccccc1 (some centres not stated)	/	.	.	/	/	/	/	/	/	/	/
COC(=O)c1ccccc1NC(=O)/C=N/O	.	.	.	.	.	.	/	/	/	/	/
SMILES	NOD2 RIPK2 PPI	NPR2 activator	GC-A act	TLR4-MyD88 BLA	TLR9-MyD88 block	Neddyl block	TLR9-MyD88 conf	BLA counter-1	TLR9 CHO tox	NOD2-RIPK2 conf	BLA counter-2
Cc1ccsc1C1C=C(c2cccc(Br)c2)Nc2ncnn21 (configuration not stated)	.	/	/	.	28	.	.	.	.	/	/
CC[C@]12c3[nH]c4cc(-c5ccco5)ccc4c3CCN1C(=O)[C@@H](CC(=O)NCCc1ccccn1)C[C@@H]2C(=O)N1CCN(C(=O)C2CC2)CC1	.	.	.	/	.	/	.	.	.	/	/
CC1=CC(=O)C(C2CCCCC2)=C/C1=N\OS(=O)(=O)c1ccccc1	/	.	.	/	/	/	/	/	/	/	/
C=C1CC(COc2ccc3c(C)c(Cl)c(=O)oc3c2)(c2ccccc2)OC1=O (configuration not stated)	60.4	.	.	/	23.7	.	23.5	.	97.6	73.9	28.5
CCOC(=O)C1=CC[C@@H](c2ccccc2)N(S(=O)(=O)c2ccc(C)cc2)[C@H]1c1ccc(C#N)cc1	.	.	.	/	/	.	/	/	/	/	/
Nc1cccc2c1C(=O)N(C(=O)c1ccc(Cl)c(S(=O)(=O)N3CCCCCC3)c1)C2=O	.	.	.	.	28	/	.	.	.	/	/
CC(=O)Oc1cccc(N2C(=O)c3cccc4c([N+](=O)[O-])ccc(c34)C2=O)c1	45.1	.	.	/	42.3	.	47.2	.	94.3	63.1	67.0
CSc1ccc(-c2csc(N3CCC(C(N)=O)CC3)n2)cc1	/	.	.	/	/	/	/	/	/	/	/

Compound activity (PubChem BioAssay)
